We go through 36 molecules from PubChem BioAssay (NCATS).

Structures are written as SMILES. Records with an inconclusive call do not appear. Active and inactive are the calls of the source. Calls come from the whole dose curve; as a rule, active = well fitted inhibition curve with a large enough effect; inconclusive = small, poorly fitted or top-dose-only effect; inactive = no such curve, though single readings can be large or run the other way.

A short description of this test: qHTS assay for measurement of the activity of small molecule inhibitors on Zika virus induced Caspase-3 activity in human iPSC derived neural progenitor cells (hNPCs) (AID 1224857). Note: nearly all actives have a fitted effect of over 65% in size. The note with it: hNPCs ZIKV-induced caspase-3/7, Caspase-Glo luminescence, 6 h; series mostly up to 45.7 µM. An outline of the steps:
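Human iPSC-derived neural progenitor cells pretreated 1 hr with compounds, then infected with Zika virus (2 FFU/cell) for 6 hours at 37 C. Caspase-3/7 measured by Caspase-Glo luminescence; % inhibition calculated from induction scaled to uninfected (0%) and infected (100%) wells.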
(In general: In qHTS, concentration-response curves come from the screen itself.)
Take `COc1cc2c(cc1OC)-c1cc(=Nc3c(C)cc(C)cc3C)n(C)c(=O)n1CC2`: the molecule was classed as inactive.

Regarding `C=CCc1ccccc1OCC(O)CNC(C)C` (stereo unspecified), the molecule was called inactive.

Consider `Cc1scc2c1N(C(=O)CN1CCN(C)CC1)c1ccccc1NC2=O`, for which the call was inactive.

Turning to `COc1ccc([C@@H]2Sc3ccccc3N(CCN(C)C)C(=O)[C@@H]2OC(C)=O)cc1`, the call was inactive.

Take `O=C(CCCN1CCC(O)(c2cccc(C(F)(F)F)c2)CC1)c1ccc(F)cc1`: the call was inactive.

Take `CN(C)CCCN1c2ccccc2Sc2ccc(C(F)(F)F)cc21`: the molecule was called inactive.

On to `COCCOC(=O)C1=C(C)NC(C)=C(C(=O)OC(C)C)C1c1cccc([N+](=O)[O-])c1` (stereo unspecified), for which the outcome was inactive.

For `CSc1ccc(C(=O)c2[nH]c(=O)[nH]c2C)cc1`, the molecule was called inactive.

Turning to `CC1=NS(=O)(=O)c2cc(Cl)ccc2N1`, the outcome was inactive.

As to `Cc1ccc(Cl)c(Nc2ccccc2C(=O)O)c1Cl`, the result was inactive.

Regarding `CN(C)CC[C@@H](c1ccc(Br)cc1)c1ccccn1`, the molecule was classed as inactive.

Take `Fc1ccc(C(c2ccc(F)cc2)N2CCN(C/C=C/c3ccccc3)CC2)cc1`: the outcome was inactive.

`c1cnc(N2CCN(Cc3ccc4c(c3)OCO4)CC2)nc1`: the call was inactive.

Consider `c1cc(CN2CCCCC2)cc(OCCCNc2nc3ccccc3s2)c1`, for which the molecule was classed as inactive.

`CCN(CC)CCCN(c1ccccc1)C1Cc2ccccc2C1`: the call was inactive.

`Cc1cc(C)c(/C=C2\C(=O)Nc3ccccc32)[nH]1`: the molecule was called inactive.

Regarding `CC(C)NCC(O)c1cc(O)cc(O)c1` (stereo unspecified), the molecule was classed as inactive.

`C[N+](C)(C)CCOC(N)=O`: the call was inactive.

With `CCN1CCC[C@H]1CNC(=O)c1c(O)c(Cl)cc(Cl)c1OC`, the molecule was called inactive.

In the case of `COC(=O)[C@@H](N)Cc1ccc(O)c(O)c1`, the molecule was classed as inactive.

On to `CCN(CC)CCOCCOC(=O)C1(c2ccccc2)CCCC1`, for which the outcome was inactive.

On to `Cc1nnc(SCC2=C(C(=O)O)N3C(=O)[C@@H](NC(=O)Cn4cnnn4)[C@H]3SC2)s1`, for which the result was inactive.

On to `CN1CCN(CC(=O)N2c3ccccc3C(=O)Nc3cccnc32)CC1`, for which the molecule was called inactive.

Turning to `C[n+]1cc2c3c(ccc2c2ccc4cc5c(cc4c21)OCO5)OCO3`, the molecule was classed as inactive.

As to `CC(=O)OC(C)C[N+](C)(C)C` (stereo unspecified), the molecule was called inactive.

Turning to `C[N+](C)(C)CCOC(=O)CCC(=O)OCC[N+](C)(C)C`, the molecule was classed as inactive.

As to `CN(C)C(=O)Oc1cccc([N+](C)(C)C)c1`, the molecule was called inactive.

Turning to `CN(C(=O)CCCOc1ccc2[nH]c(=O)ccc2c1)C1CCCCC1`, the molecule was called inactive.

Turning to `CCN(CC)CCNC(=O)c1ccc(NC(C)=O)cc1`, the molecule was classed as inactive.

As for `CNCCCN1c2ccccc2CCc2ccccc21`, the molecule was classed as inactive.

Turning to `CCNC(=O)N1CCN(CCCC(c2ccc(F)cc2)c2ccc(F)cc2)CC1`, the molecule was called inactive.

Consider `O=C(O)CP(=O)(O)O`, for which the molecule was classed as inactive.

As for `CCCN(CCC)C(=O)C(CCC(=O)O)NC(=O)c1ccccc1` (stereo unspecified), the molecule was classed as inactive.

For `CCn1cc(C(=O)O)c(=O)c2cc3c(cc21)OCO3`, the molecule was classed as inactive.

Consider `CCOC(=O)C1=C(C)NC(C)=C(C(=O)OC)C1c1cccc([N+](=O)[O-])c1` (stereo unspecified), for which the molecule was called inactive.

`CCCN1C[C@H](CSC)C[C@@H]2c3cccc4[nH]cc(c34)C[C@H]21`: the call was inactive.
